Screening results: PubChem BioAssay, National Center for Advancing Translational Sciences (NCATS)
Many of the other results were omitted from the sample, so hits are more common in it than they were.
AmpC no deterg = AmpC beta-lactamase inhibition without detergent; AmpC nitrocefin hydrolysis, absorbance 480 nm, 0.0001% Triton; Potency, µM (titrated, usually from 57.1 µM), usual class: inhibitors; hit rate 0.52% among 330,000; further: nearly all actives have a fitted effect of over 20% in size
Target sequence (P00811 whole entry, looked up): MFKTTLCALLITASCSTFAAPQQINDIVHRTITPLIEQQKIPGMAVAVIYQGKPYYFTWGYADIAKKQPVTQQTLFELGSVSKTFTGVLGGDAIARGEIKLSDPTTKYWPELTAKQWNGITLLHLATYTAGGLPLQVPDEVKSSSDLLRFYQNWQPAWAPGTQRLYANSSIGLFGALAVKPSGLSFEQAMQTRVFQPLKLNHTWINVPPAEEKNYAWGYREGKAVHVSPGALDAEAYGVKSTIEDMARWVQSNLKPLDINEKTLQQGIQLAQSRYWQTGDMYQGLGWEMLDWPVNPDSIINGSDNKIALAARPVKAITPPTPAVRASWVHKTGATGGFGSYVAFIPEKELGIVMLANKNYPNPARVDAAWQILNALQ
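20 mM phosphate pH 7.0 + 0.01% (detergent screen) or 0.0001% Triton X-100; 5.3 nM AmpC reagent; cpd preinc 15 min RT; nitrocefin (800 uM stock) to start; A480 q20 s × 4 min; Activity was normalised to no-enzyme and no-compound control wells.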
AmpC detergent = blocks E. coli AmpC beta-lactamase in detergent assay; P00811; AmpC hydrolysis of nitrocefin, absorbance 480 nm, 0.01% Triton; Potency, µM (doses to about 114 µM), hits mostly inhibitors; hit rate 0.041% among 370,000; AID 485294; further: nearly all actives have a fitted effect of over 25% in size
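AmpC (5.3 nM in the dispensed reagent) in 20 mM phosphate pH 7.0 with 0.01% (detergent screen) or 0.0001% Triton X-100 was preincubated with compounds for 15 min at room temperature. Nitrocefin was then added from an 800 uM solution, and hydrolysis was followed at 480 nm.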
NS1 function inh = blocks influenza NS1 protein function | Potency, µM (series often up to 46.1 µM) | hit rate 0.4% among 270,000 | AID 2326; calls by dose curve; further: actives are rising curves; nearly all actives have a fitted effect of over 50% in size
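Read-out: OD600 growth recovery of NS1-expressing budding yeast. Cells grown overnight at 30C in -URA glucose medium, washed, resuspended and diluted 1:100 in 2% galactose assay medium, pH 6.0. Same strain lacking NS1 served as positive control.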
Shiga inhibitor = blocks Shiga toxin action in Vero cells; Vero cells, Shiga toxin protein synthesis inhibition reporter; inhibition, % at 38.7 µM; hit rate 9.2% among 290,000; AID 2315; in the data active means inhibition mostly above about 28%, no sharp cut-off; inactive means mostly below about 43%
Cycloheximide cs = affects cycloheximide protein synthesis inhibition readout, counter-screen. hit rate 12% among 300,000. cell reporter, cycloheximide protein synthesis inhibition counterscreen. max response, %. AID 2314; in the data active means max response mostly above about 13%, no sharp cut-off; inactive means mostly below about 14%; further: read at 38.3 µM for the half of the compounds with a filed dose
Hits are given with their value; . = inactive; ? = inconclusive; / = no result shown; + = active, no number. Unless noted, the call rests on the fitted dose curve; in most records, active means well fitted curve in the direction sought with a large enough effect; inconclusive means small, poorly fitted or top-dose-only effect, or another doubt; inactive means no such curve, though single readings can be large; an effect the other way counts as inactive or inconclusive.

SMILES | AmpC no deterg | AmpC detergent | NS1 function inh | Shiga inhibitor | Cycloheximide cs
Fc1ccc(NCc2ccccc2F)cc1Cl | . | . | . | . | .
CCc1ccc(N(C(=O)c2snc(C(N)=O)c2N)C(C(=O)NC2CCCC2)c2ccncc2)cc1 (stereo not drawn) | . | . | . | . | .
COc1ccc(C2=NN(C(=O)c3ccccc3)C(c3ccc(OC)c(OC)c3)C2)c(O)c1 (stereo not drawn) | . | . | . | . | .
COc1ccc(CNC(=O)C/C(C)=N/NC(=O)c2ccc(OC)cc2OC)cc1 | . | . | . | 47 | .
O=C(Nc1ccc2c(c1)CCCN2C(=O)c1cccs1)c1ccccc1 | . | ? | . | 36.3 | 35.9
Cc1cc(/C=N/NC(=O)c2cccs2)c(C)n1-c1ccccc1 | ? | . | . | 11 | 26
CCC(C)c1ccc(OCC(=O)Nc2ccc(Cl)cn2)cc1 (stereo not drawn) | . | . | . | . | 34.6
O=[N+]([O-])c1cc(-c2ccc(C(=S)N3CCOCC3)o2)ccc1Cl | . | ? | / | 54.7 | 30.6
COc1ccc(Oc2ccc(-c3ccn[nH]3)cc2)cc1 | . | . | . | 77 | 32
CC1CN(C(=O)CCC(=O)NCc2ccccc2)c2ccccc2O1 (stereo not drawn) | . | . | . | . | .
Cc1cc(C(=O)O)ccc1-c1ccc(/C=C2\SC(=O)N(CC(=O)Nc3ccc4c(c3)OCO4)C2=O)o1 | . | . | . | . | .
COc1ccccc1C(=O)Nc1ccc(-c2nnn(CC(=O)N3CCN(C(=O)c4ccco4)CC3)n2)cc1 | . | . | ? | . | 28
N#Cc1c(NC(=S)NC(=O)C2CCCC2)sc2c1CCCCC2 | . | . | . | 26.9 | 23.0
COc1ccc(-c2csc(COC(=O)C(C)(C)C)n2)cc1 | . | . | . | 74.9 | 30.3
COc1ccc2nc(NC(=O)CNS(=O)(=O)c3cccs3)sc2c1 | ? | . | . | . | .
Cc1ccc(CNc2nc(C)c(C(=O)N(C)C)s2)cc1 | . | . | . | 64.9 | 28.5
CCn1nnc(NC(=O)c2ccc(Br)o2)n1 | . | . | . | . | .
N/C(=N\OC(=O)Cc1ccccc1)c1ccccn1 | . | . | . | . | 28
CCCSc1ccc([C@H]2N[C@@](CC(C)C)(C(=O)OC)[C@H]3C(=O)N(C)C(=O)[C@@H]23)cc1 | . | . | / | / | /
CC(NC(=O)c1cc(COc2cccc(C(F)(F)F)c2)on1)c1nccs1 (stereo not drawn) | . | . | . | 57 | 43
Cc1ccc(CC(=O)Nc2cccc(C)n2)cc1 | . | . | . | 69.0 | 33.3
COc1ccc(-c2nsc(SCC(=O)NCC3CCCO3)n2)cc1 (stereo not drawn) | . | . | / | 65 | 32
Cc1ccc(S(=O)(=O)Nc2ccc(NC(=O)Nc3cccc(C(F)(F)F)c3)cc2)cc1 | . | . | . | . | .
CC(C)(C)c1ccc(C(=O)N/C(N)=N/c2nc3ccccc3o2)cc1 | . | . | ? | . | .
CCOC(=O)c1ccc(CSc2ncn[nH]2)o1 | . | ? | . | . | .
SMILES | AmpC no deterg | AmpC detergent | NS1 function inh | Shiga inhibitor | Cycloheximide cs
Fc1ccccc1OCCSc1nnnn1-c1ccccc1 | . | . | . | 84 | 47
COc1ccccc1C(=O)NNC(=O)c1ccc(Br)cc1 | . | . | . | . | 10.3
N#C/C(=C\c1ccc(OCc2ccc(C(=O)O)cc2)cc1)C(=O)NCc1ccccc1 | . | . | . | / | .
COc1ccc(NC(=S)Nc2ccc3snnc3c2)cc1 | . | . | . | 33.6 | 24.1
CN(CC(=O)Nc1ccccc1C(F)(F)F)C(=O)CN1C(=O)C2CCCCC2C1=O (stereo not drawn) | . | . | / | / | /
O=C(Nc1ccccc1)c1cccc(S(=O)(=O)NCc2ccco2)c1 | . | . | . | 52 | 50
CN(C)S(=O)(=O)Oc1ccsc1C(=O)Nc1ccc(Cl)cc1 | . | . | . | . | .
O=C(c1ccc(Cl)cc1)c1cnc(-c2ccc(Cl)cc2)s1 | . | . | . | . | .
CC(=O)Nc1ccc(S(=O)(=O)NC(C(=O)O)C(C)O)cc1 (stereo not drawn) | . | ? | . | . | .
Cn1cccc1-c1nc2ccc(NC(=O)c3ccc([N+](=O)[O-])cc3)cc2[nH]1 | . | . | . | . | .
O=C(C1CC(c2ccc(F)cc2)=NO1)N1CCCCC1 (stereo not drawn) | . | . | . | 60.6 | 25.9
Cc1ccc(NC(=O)c2cnccn2)c(Br)c1 | . | . | . | / | 26
COc1cccc(C(=O)Nc2nc3c(s2)CN(C)CC3)c1 | . | . | . | 176 | .
COc1ccc(/C=C/C(=O)Oc2cc(C)[nH]c(=O)c2[N+](=O)[O-])cc1OC | . | . | / | 164 | 59
CCn1ncc(C2=NOC(C(=O)Nc3ccc(C)cc3)C2)c1C (stereo not drawn) | . | . | . | . | .
CCc1ccc2[nH]c(=O)c(CN(CCN(C)C)C(=S)NCc3ccco3)cc2c1 | . | . | . | . | .
COc1cc(OC)c(S(=O)(=O)NCc2ccco2)cc1S(=O)(=O)NCc1ccco1 | . | ? | . | . | .
CC(C)=CCc1c(O)cc2oc3c(CC=C(C)C)c(O)c(O)c(CC=C(C)C)c3c(=O)c2c1O | 14µM | . | . | . | .
CCOc1ccc2nc(NC(=O)Cc3cccs3)sc2c1 | . | . | . | 84 | 40
Cc1nc2sc3c(c2c(=O)n1N)CCC3 | . | . | / | . | .
Cc1ccccc1S(=O)(=O)N1[C@@H](c2ccc(Cl)cc2)C(C(=O)O)=CC[C@H]1c1ccc(Cl)cc1 | . | / | / | / | /
CCC(=O)c1ccc(OCC(O)Cn2nnc3ccccc32)cc1 (stereo not drawn) | . | . | / | 64.8 | 44.9
Cc1ccc(-c2nc(CCNC(=O)c3ccco3)cs2)cc1 | . | ? | / | / | /
C(=N\N1CCN(Cc2ccccc2)CC1)/c1cccs1 | . | . | . | 45 | 41
COCn1c(COc2ccc3ccccc3c2)nc2ccccc21 | . | . | . | 77 | 22
SMILES | AmpC no deterg | AmpC detergent | NS1 function inh | Shiga inhibitor | Cycloheximide cs
Clc1ccc(-c2ccn[nH]2)cc1 | . | . | / | 147 | 53
O=C1NC2(CCCCCC2)C(=O)N1Cc1ccccc1Cl | . | . | . | . | .
COc1cc(CNC(=O)c2ccc3oc(C(C)C)nc3c2)cc(OC)c1 | . | . | . | . | 14.3
COc1ccc(C2Nc3ccccc3C(=O)N2Cc2ccccc2)cc1 (stereo not drawn) | . | . | . | . | .
O=C(N/N=C/c1ccc(Br)s1)c1ccco1 | . | . | . | 91.4 | 54.9
COC(=O)c1ccc(C(=O)N2CCCC(CNC(=O)c3ccccc3Cl)C2)cc1 (stereo not drawn) | . | . | . | . | 13.3
COc1cc2c(cc1CNC[C@H]1O[C@@H](n3cnc4c(N)ncnc43)[C@H](O)[C@@H]1O)OCO2 | . | / | / | / | /
